The record followed here is PubChem BioAssay AID1508600 (Functional Genomics Laboratory (NCATS/FGL), 2020).

Screen size: about 53,000 sequences; about 3,700 (7%) were called active. This excerpt belongs to a sample that is enriched for actives. Values without a mark were called inactive.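 How the source made its calls: active means gene knockdowns whose robust z-score for IL-1 alpha signal is at least 2 or at most -2, so actives lie on both sides; inactive means the rest.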

This test in a line: Components of the Cytosolic LPS Sensing Pathway: Gene Identification via Genome-wide siRNA Screen.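 Further: robust z of the log signal after scaling to non-targeting control siRNA wells of the plate.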 To be noted: RAW264.7 macrophages, IL-1a HTRF, actives lie on both sides, screened at 100 nM (by protocol), cells primed 5 h with Pam3CSK4 first. The method in brief: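 IL-1a HTRF of supernatants after 24 hour LipidA transfection of Pam3CSK4-primed (5 hours) RAW264.7 cells, 48h post-siRNA transfection (100 nM). Scores: percent of plate negative-control median, then log-based robust z-score.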
(In general: Time-resolved FRET reads energy transfer from a long-lived donor to a nearby acceptor.)
Consider GGGAAAAGAAAGUACCUACTT against Zcchc10, for which the z-score is 2.26 (active).

For GGUGUGUGAAAUCACUCACTT against Oxnad1, the z-score is 0.303.

GGGUCAGAACACGUACGAGTT against Gnaz: the z-score is 1.06.

Turning to CCCAAAUCCUACGAAGCCUTT against Tanc1, the z-score was -1.9.

In the case of GCUAGGUUGGAUAUAUAUGTT against Mypn, the z-score is -0.0247.

For the sequence GGAGGGAUCUAAGGAACAGTT against Fgf8, the z-score was 0.263.

Consider GGAAGAUUCCGACUUUAUUTT against Irs4, for which the z-score is 0.69.

With CGUGCAUGUGUAAGUCAGGTT against Hpvc2, the z-score was 0.68.

As for CCAACAAUUCUGCCAAGACTT against Arrb2, the z-score was -2.57 (active).

For GGUCAACAUUAAAAUACUGTT against Map2k4, the z-score is -0.0649.

For CCUAUCCAGAUGUCAUUAATT against Hoxa11, the z-score was 0.849.

For the sequence GGACCUGGACCUUUUAGAGTT against Vegfb, the z-score was 1.34.

As to GGAGCUCUCAUCCUACUAUTT against Eif4ebp3, the z-score is -0.0855.

For CGUACCUAAGCAUACCAGCTT against Gpr20, the z-score was 4.94 (active).

On to GGAUUUUGCUCAGACGACATT against Taf1a, for which the z-score was 0.291.

For GGACUGAAGUCCUUGACACTT against Lgi3, the z-score is -1.46.

For the sequence GGCCAUACACCUGUGACAUTT against Osr2, the z-score is 1.37.

As for CCAACUCGUGAUUCUAGACTT against Tmed10, the z-score is 1.27.

Consider GGUGCAGUUUCUCCUCUUUTT against Pla1a, for which the z-score was 2.09 (active).

For GGAUAUCAAGGGAUCAGACTT against Chchd4, the z-score is 0.00163.

As to GGUAGACCAGCUUAAGAAGTT against Gngt1, the z-score was -0.0811.

Turning to CCACCAUUUAUAUUUGGUUTT against Slc35g1, the z-score was -0.298.

GGUUCCUCUUGUGAGUGCCTT against Gpr137b: the z-score is -0.974.

Take GUCCCAGUACUUCUUGUUUTT against Vmn1r27: the z-score is 0.675.

Consider GGCAAUGAUGAUCUCCUCUTT against Htra3, for which the z-score is 0.434.

In the case of GCUGUUAAAACUCUCGUUATT against Pdk3, the z-score was 2.02 (active).

On to GGACAAUACGGAGAAAGAUTT against Mdfic, for which the z-score is -0.522.

For GGGUGCAUCCCAUUCUCUUTT against Pld1, the z-score was -0.0755.

CCACCGAAAUCCUUAUUUUTT against Ppargc1a: the z-score was 0.522.

As for GCCUAUGUAAAUAGUGCUGTT against Mt3, the z-score is 0.549.

Regarding GAACUUUGCCAUUGAUUUGTT against Ndufs6, the z-score is 1.63.

Regarding GCAGUGUAUACCUGGGCUATT against 1700001C19Rik, the z-score is 0.388.

For GGUUCCUGGGAACCUAAGUTT against Med25, the z-score was 2.02 (active).

For GAUGUUUCAGAACAUUCUUTT against Cadps, the z-score is 0.436.

Regarding CGCAGCCUUUACCUCCGAATT against Plekha8, the z-score is -1.12.

For GCUAGGUGCUGCUACGAAATT against Tex13c3, the z-score is -0.0824.

For the sequence GGCAGCUAGAGAGAAUCCUTT against Akr1c12, the z-score was -2.45 (active).

Regarding GGAUGAUGAAGUCAAAUUUTT against Slc26a5, the z-score was 0.0656.

Take GGCCAGUGUAUUUGACCUGTT against Slc22a18: the z-score was -1.24.

With GGACAAGGCCCUCAUGAUUTT against Nek8, the z-score was -0.468.

With GGUAUAAGGUCAUAGAAUUTT against E230016K23Rik, the z-score is 0.429.

As to GACAUACCAGCCGUAUAACTT against Erh, the z-score was -2.39 (active).

As to GCACUAUGACUACAAGAGUTT against Olfr1457, the z-score is -0.965.

With GGUGGGCUACGAACUAAAGTT against Prpf31, the z-score is 0.664.

Take GGUAAAAGCUACCAUUCAGTT against Ap2a2: the z-score is -0.947.

With CGAGAAUUACAGACACUUGTT against Noc4l, the z-score was 0.962.

On to GCUGAGGCAUAAAAACGAGTT against Atad3a, for which the z-score is -0.643.

Turning to GGAUGCAGAUGUACAACUCTT against Slc25a28, the z-score is 2.17 (active).

As for GGUUAAAAGCCAUGUGUAATT against Pggt1b, the z-score is -0.151.

For GGUGAUGAAAAAGGACAGCTT against Oit1, the z-score was 0.0982.

For the sequence CCUCUUAGCUAGAUCUUACTT against Smu1, the z-score is -2.41 (active).

As for GCCCGCUCUCGGAUUUUGATT against Htr1b, the z-score is 1.5.

Consider GGAAUUAAAAGAGCUGGGCTT against Selenon, for which the z-score is 0.697.

With GAAAGGAAAGCUAGCCAUGTT against Gm5622, the z-score was 0.614.

Take CCGAAGUUCACCCUAAAGGTT against Lmna: the z-score is -0.485.

GGCCGGAGCUUACGAUUUUTT against Camk2d: the z-score is 0.309.

GGAUGUCCUGAAAGAAAAATT against H2-M9: the z-score is 0.633.

For the sequence CGAUAUCAAGAGUGCAUGATT against Gas6, the z-score was 2.97 (active).

As to CCUUAUCUCUACCAUCGGUTT against Hyal2, the z-score was 0.0745.

For the sequence GGGUCACCCAUUAUUUUAUTT against Phyhip, the z-score is -0.899.

On to UAGAAUUGAUUGAGGACUCTT against Ly6c1, for which the z-score is 0.602.

GGAGAUUCAGAAGAUCCUCTT against Isoc2b: the z-score is 2.49 (active).

Turning to GGAAGUAGCCCAGAAGUGUTT against Rad51d, the z-score is -0.337.

As to GCCUAACUAUGAAACUUCGTT against Ppp1r11, the z-score was 0.754.

As for GGGAGUUGGUGGAAUGCUUTT against Ech1, the z-score was -0.221.

With GGCUGUGACUUUUGAUCUATT against Prelid3b, the z-score was 0.46.

With CCCUAGAAUUAUAUCCUGUTT against Col4a1, the z-score was -0.494.

GCAGAGCUAGCUGAAUUGCTT against Urb2: the z-score was -0.156.

Turning to GGACCGUCAGUGUCAUGGATT against Zfp397, the z-score was -2.55 (active).

GGACACCUGAAGUUAGUUUTT against Ndufaf1: the z-score is 0.622.

In the case of GGUCUGUGAAAUGAAAAAUTT against Brix1, the z-score was -0.473.

With GGACAAAGUUGUUCCUUCUTT against Zfp13, the z-score is -2.62 (active).

With GGUUAUAUAAGCAUCAAGGTT against Adamts18, the z-score was -0.621.

For CGCACAUGAAGCCACAUAUTT against Plekhb1, the z-score was -0.176.

For GGAUCAAUUGACCACAAACTT against Magi3, the z-score is 0.164.

In the case of CCACCUAAUUUAUUGCUGUTT against Mafk, the z-score is 0.745.

As to “GCCUCAAUGGCACUCAAAUTT against Mdc1”, the z-score is -0.217.

For GGGAAUAAUGUCUAGUUUGTT against Fam126a, the z-score is 0.215.

For the sequence GGGAGAAAGAUUGUAACUATT against 1110032A03Rik, the z-score is -1.05.

As for UGGUCGGCUAGAUGAUGGATT against Wdr34, the z-score was -0.7.

Consider GCUCUCAGCAAAAACCGAGTT against Kif26b, for which the z-score is 2.98 (active).

In the case of GGCCCACAAGGCUGUUUUGTT against Zfp131, the z-score was 0.459.

GGUAUGUCCUCUGGUCAAUTT against Bpifa1: the z-score is 0.282.

In the case of GGUAGACUGUGAAAAUGACTT against Ldlr, the z-score was -0.6.

For the sequence GCCCUAGUGUCUGAAAAAATT against Sfrp5, the z-score is 0.864.

Take GCACAGCGGUAAACAAAAUTT against Ywhaz: the z-score is -0.00575.

For CGUGCCAUAAUACACUAUCTT against Gng5, the z-score is 2.79 (active).

In the case of CCCUAAGGAGUUUUGCGUUTT against Ikzf4, the z-score was 1.58.

As to CGGACUAUCUCUAUGAAGATT against Tas2r108, the z-score is -0.587.

On to CCAAACGGAAGUAUCUUAUTT against Tmem128, for which the z-score was 0.246.

Take GGAAUUUGUCAACCGGACCTT against St6galnac6: the z-score is 3.31 (active).

As for CGGAGUAGCGAUUAUGGUGTT against Art5, the z-score was -0.535.

As for CCCACUGGUUUGUUUAAACTT against Hbegf, the z-score is 0.555.

GCUAUGCUGUUUUAUGUGATT against Synpr: the z-score is 0.212.

For GGUGUUUAAUAAUGUUGUCTT against Olfr976, the z-score is -0.27.

Turning to GGAUGUGAUCCUACUGACATT against Tmem208, the z-score is 0.793.

Turning to GGUUCCAAGUCAAAGAGUUTT against Foxl1, the z-score was -0.47.

On to GGCUCAGUAAGGACUCUGATT against Tac2, for which the z-score was 1.24.

As to GGUGGUUAUGAUCUAUGAUTT against Dazap1, the z-score was -1.43.

In the case of GCAAGUUCGAAUCCUCCGUTT against Dach2, the z-score was 4.72 (active).

Turning to GGACUUAACUAGUUGACAATT against Pclaf, the z-score was -1.06.

As to CCCUGCUUGAAUCUCUUCGTT against Tyk2, the z-score is -0.191.

GGAAAAGCUGGAGGAAGACTT against Tef: the z-score is 0.525.

As to CGGUUUCUUACCAGCAAUUTT against Mgmt, the z-score is -0.237.

Take GUUCCUGUUCCACUACUGCTT against Sts: the z-score was -2.32 (active).

GCAGUGAGACUUUUAAUAGTT against Snx17: the z-score was 0.284.

On to CGGCAUCAUUCAUUCAUUATT against Pacrgl, for which the z-score was 2.01 (active).

CCUCUGUUGAACCAUCAUUTT against Gpr21: the z-score was 0.127.

On to GGGACUGGCAGAUCUUAUCTT against Gtpbp3, for which the z-score was 0.817.
